Results as given in PubChem BioAssay AID853 (Columbia University Molecular Screening Center, 2007).
Among all 47,000 compounds or so, about 200 (0.43%) were called active. Inconclusive results (about 1%) are left out.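 The calls were made as follows: active = inhibition of aggregate fluorescence above about 70%, also judged a hit by eye on the cell image (limit read from the data, passing the limit was not always enough); inconclusive = no rule stated for this call; inactive = not judged a hit on image review.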 Many of the other results were omitted from the sample, so actives are more common in it than they were.

Assay: clearance of mutant huntingtin inclusions, primary screen, imaging, HeLa Exon1htt(103Q)mCFP, confocal imaging (AID 853);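 also: cells exposed to compound for three days before fixation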
Conditions: aggregate imaging, at 1.5 µM; fraction fluorescence in grains: measured here: aggregate grain fluorescence fraction, stronger effect = lower value; inhibition: stronger effect = higher value, zero = plate's median compound well

Structure (SMILES) | fraction fluorescence in grains | inhibition
CCOc1ccc(C(=O)Nc2cc(OC)ccc2OC)cc1 | 47.6 | -28.5% (inactive)
O=C(NC1(C(F)(F)F)NC(=O)N(Cc2cccnc2)C1=O)c1ccccc1Cl (stereo not given) | 32.6 | 13.2% (inactive)
COc1ccc(C(CNC(=O)c2cccnc2SC)N2CCOCC2)cc1 (stereo not given) | 16.3 | 9.2% (inactive)
Cc1cc(C(=O)Nc2ccccc2N2CCOCC2)c2ccccc2n1 | 9.37 | 47.3% (inactive)
Cc1cc(Cl)c(S(=O)(=O)N(C)C)cc1OCC(N)=O | 20.5 | -7.1% (inactive)
Cc1ccc(CCN2CC(C(=O)O)CC2=O)cc1 (stereo not given) | 14.7 | 30.2% (inactive)
CCOC(=O)C1CCN(Cc2coc3ccc(Cl)cc3c2=O)CC1 | 22.3 | -15.2% (inactive)
O=S(=O)(NCc1ccccn1)c1ccc(F)cc1 | 25.8 | 28.4% (inactive)
CCC(c1nnnn1C1CCCC1)N(Cc1cccs1)Cc1cc2cccc(C)c2[nH]c1=O (stereo not given) | 14.9 | 27.8% (inactive)
COc1ccc(/C=C(\NC(=O)c2ccc(OC)c(OC)c2)C(=O)NCCc2c[nH]c3ccccc23)cc1 | 62.4 | -62.1% (inactive)
CCCCCN1CC(O)=C(c2nc(-c3ccc(Cl)cc3)cs2)C1=N | 36.3 | 8.6% (inactive)
Cc1ccc(-c2nn(-c3ccccc3)cc2/C=N/NC(=O)c2ccc3c(c2)OCO3)cc1 | 34 | -12.7% (inactive)
Cc1ccn(C(CC(=O)c2ccc(Br)cc2)C(=O)O)n1 (stereo not given) | 10.2 | 68.3% (inactive)
CCS(=O)(=O)N1CCN(C(=O)c2cccs2)CC1 | 32.5 | 27.2% (inactive)
COc1ccc(CNC(=O)C2CCC(CNc3c(N4CCOCC4)c(=O)c3=O)CC2)cc1 (stereo not given) | 33 | 10.7% (inactive)
COc1ccc(Oc2coc3cc(OC(=O)c4cncc(Br)c4)ccc3c2=O)cc1 | 38.8 | 10.3% (inactive)
Cc1cc2cc(CN(Cc3cccs3)Cc3nnnn3CC3CCCO3)c(=O)[nH]c2cc1C (stereo not given) | 18 | 47.9% (inactive)
C#CCSc1nnc(-c2sc3ccccc3c2Cl)o1 | 52.1 | -34.1% (inactive)
Cc1nnc(SCC(=O)NCCOc2ccc(Cl)cc2)n1-c1ccccc1 | 36.3 | 2.1% (inactive)
CN1C(=O)CC(N2CCN(c3ccccn3)CC2)C1=O (stereo not given) | 29.4 | -42.3% (inactive)
C=CCC(NCc1ccco1)c1ccc(OC)cc1 (stereo not given) | 62.5 | -55.5% (inactive)
Cc1ccccc1NC(=O)c1ccccc1NS(=O)(=O)c1cccc2cccnc12 | 11.2 | 46.2% (inactive)
Cc1cc(C)cc(NC(=O)c2cccc(NC(=O)C3C4CC5OC(=O)C3C5C4)c2)c1 (stereo not given) | 31 | -31.4% (inactive)
COc1ccc(C(=O)NCCc2ccc(S(N)(=O)=O)cc2)cc1OC | 43.5 | -18.4% (inactive)
Clc1ccccc1-c1cc(COc2ccc3ccccc3c2)no1 | 33.9 | 11.8% (inactive)
COCCN(C(=O)c1ccco1)c1nnc(-c2ccc(OC)cc2)s1 | 39.8 | -2.8% (inactive)
CCCc1nc2ccccc2c(C(=O)OCc2nnc(-c3cc(OC)c(OC)c(OC)c3)o2)c1CC | 19.4 | -8% (inactive)
CC(=O)N1CCN(c2cccc(C)c2C)CC1 | 46.1 | -25.4% (inactive)

Structure (SMILES) | fraction fluorescence in grains | inhibition
COc1cc(/C=C(\C#N)c2nc3c(s2)CC(C)CC3)ccc1O (stereo not given) | 38.1 | 4% (inactive)
C=CCNC(=S)NNc1ncnc2sc3c(c12)CC(C)(C)OC3 | 40.7 | -39.2% (inactive)
Cc1nc(-c2ccccc2)sc1-c1nc(-c2ccccc2)ncc1S(=O)(=O)c1ccccc1 | 41.3 | 7.6% (inactive)
CC1(C)CCc2nc(SCc3ccccc3)c(C#N)cc2C1 | 21.6 | -20.9% (inactive)
CC(=O)NS(=O)(=O)c1ccc(NC(=S)NC(=O)C(C)(C)C)cc1 | 7.39 | 66.5% (inactive)
Cc1nnc(OCC(=O)NCCC2=CCCCC2)c2ccccc12 | 30.6 | 19% (inactive)
O=C(c1ccccc1)c1cc(-c2ccccn2)c(N2CCOCC2)s1 | 30.5 | 22% (inactive)
COc1cc(C2CC(=O)c3cnc(NC(C)=O)nc3C2)cc(OC)c1OC (stereo not given) | 28.1 | -57.9% (inactive)
CCC(c1nnnn1Cc1ccccc1)N(Cc1cc2cc(OC)ccc2[nH]c1=O)CC1CCCO1 (stereo not given) | 3.01 | 83.8% (active)
COc1ccccc1NS(=O)(=O)N(C)C | 33.9 | -71.4% (inactive)
CCCC(=O)N1CCc2[nH]c3ccccc3c2C1 | 26.6 | 21.6% (inactive)
Cc1cccc(NC(=O)Cn2cc(C(=O)c3ccco3)c3ccccc32)c1 | 68.4 | -81.7% (inactive)
Oc1c(C(c2cccs2)N2CCN(c3ccc(F)cc3)CC2)sc2ncnn12 (stereo not given) | 72.5 | -45.9% (inactive)
Cc1ccc(-n2ccc(=O)c(C(=O)O)n2)cc1 | 23.5 | 0.4% (inactive)
COc1ccccc1-c1nnc(SCC(=O)Nc2ccccc2)o1 | 4.28 | 73.5% (active)
Cc1cccc(-c2nc3c(c(SCC(=O)N4CCOCC4)n2)CCCC3)c1 | 18.5 | -1.6% (inactive)
CCSc1nnc(NC(=O)Cc2ccccc2OC)s1 | 52.6 | -25.1% (inactive)
Cc1c(NC(=O)c2cc(-c3ccc(Cl)s3)nc3ccccc23)c(=O)n(-c2ccccc2)n1C | 26.1 | 21.8% (inactive)
C=CCn1c(CSc2nc3ccccc3s2)nnc1SCC(=O)NCc1ccco1 | 28.7 | 26.8% (inactive)
Cc1nc(NC2=NC(C(=O)Nc3ccc(Cl)cc3)CC(=O)N2)nc2ccccc12 (stereo not given) | 22.8 | 22.1% (inactive)
Cc1ccc(-n2c(=O)cc(N3CCN(Cc4ccccc4)CC3)[nH]c2=O)cc1 | 52 | -7.6% (inactive)
COc1ccc(NS(=O)(=O)c2ccc(NC(=O)C(C)(C(F)(F)F)C(F)(F)F)cc2)nn1 | 26.9 | -29.8% (inactive)
COC(=O)c1cccc(NC(=O)CSc2nc(C)cc(=O)[nH]2)c1 | 13.9 | 27.8% (inactive)
COc1nc(-c2ccc(Cl)cc2)ccc1-c1noc(-c2cccs2)n1 | 28.7 | 4.7% (inactive)
CCOc1ccc(NC(=O)Nc2cc(C)on2)cc1 | 23.9 | -47.8% (inactive)
Cc1cc2cc3c(cc2nc1SCC(=O)Nc1c(C)cccc1C)CCC3 | 26.1 | 30.7% (inactive)
CCN(CC)CCN1C(=O)C(=O)/C(=C(/O)c2cnn(-c3ccccc3)c2C)C1c1cccs1 (stereo not given) | 54.5 | -25.7% (inactive)
